Screening results as filed in PubChem.
A selection: hits, their analogues and other compounds. The true share with any hit is near 10%.
KB-3-1 cytotox – kills parental KB-3-1 adenocarcinoma cells | KB-3-1 viability, CellTiter-Glo ATP luminescence, 72 h | hit rate 1.4% among 400,000 | Potency, µM (highest dose often 46.1 µM), usual class: cytotoxic | AID 1347075; further: on the % scale 0 is the no-effect control and ±100 the full control effect; nearly all actives have a fitted effect of over 60% in size
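Luminescent ATP read-out (CellTiter-Glo) measures survival of drug-naive KB-3-1 cells after 72 h compound exposure at 37 °C. Titration series was screened from lowest to highest concentration, with DMSO vehicle plates as background controls.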
SW480 rereplic – inducers of DNA re-replication in SW480 colon cancer cells; AID 624297; hit rate 1.8% among 340,000; SW480 DNA re-replication, Hoechst DNA content imaging, 48 h; Potency, µM (top dose mostly 46.1 µM), for inactives: top-dose re-replication activation, actives largely listed as activators; further: % of control where 0% means no effect; nearly all actives have a fitted effect of over 55% in size
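Cells (250 per well) received 23 nL compound or DMSO by pin tool and were kept 48 hr at 37 C, 5% CO2. Nuclei were then stained with Hoechst for 40 min and scanned for DNA content.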
KB-V1 cytotox – KB-V1 MDR subline cytotoxicity | KB-V1 MDR cells viability, CellTiter-Glo, 72 h | Potency, µM (series often up to 46.1 µM), most hits filed as cytotoxic | hit rate 3.4% among 400,000 | AID 1347076; further: on the % scale 0 is the no-effect control and ±100 the full control effect; nearly all actives have a fitted effect of over 60% in size
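In this primary screen, KB-V1 cells overexpressing P-gp are incubated with library compounds (lowest to highest concentration) for 72 h at 37 degrees C before a luminescent ATP viability read.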
VP16 counter – inhibits Gal4-VP16 luciferase reporter, ROR gamma counter-screen | Drosophila S2 Gal4-VP16 UAS-luciferase, luminescence, 20 h | Potency, µM (top dose mostly 53.6 µM), without a hit: top-dose activity, negative = inhibition, actives largely listed as inhibitors | hit rate 3.5% among 310,000 | AID 2546;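 further: Gal4-VP16 expression switched on by copper sulfate through the metallothionein promoter; on the % scale 0 is the no-effect control and ±100 the full control effect; nearly all actives have a fitted effect of over 50% in size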
MCF10A rerep – DNA re-replication induction in MCF 10a cells | MCF 10A DNA re-replication, Hoechst nuclear intensity, 48 h | Potency, µM (series often up to 46.1 µM), for the others: top-dose activity, positive = re-replication, most hits filed as activators | hit rate 2.9% among 350,000 | AID 624296; further: % of control where 0% means no effect; nearly all actives have a fitted effect of over 50% in size
RORgamma inh – blocks mouse ROR gamma transcriptional activity; P51450; hit rate 5.4% among 310,000; Potency, µM (doses to about 53.6 µM), for inactives: at the highest dose activity change, negative = inhibition, usual class: inhibitors; Drosophila S2 Gal4-RORgamma UAS-luciferase reporter, 20 h; AID 2551; further: on the % scale 0 is the no-effect control and ±100 the full control effect; nearly all actives have a fitted effect of over 60% in size
Target sequence (P51450 whole entry, looked up, the tested form may be a part): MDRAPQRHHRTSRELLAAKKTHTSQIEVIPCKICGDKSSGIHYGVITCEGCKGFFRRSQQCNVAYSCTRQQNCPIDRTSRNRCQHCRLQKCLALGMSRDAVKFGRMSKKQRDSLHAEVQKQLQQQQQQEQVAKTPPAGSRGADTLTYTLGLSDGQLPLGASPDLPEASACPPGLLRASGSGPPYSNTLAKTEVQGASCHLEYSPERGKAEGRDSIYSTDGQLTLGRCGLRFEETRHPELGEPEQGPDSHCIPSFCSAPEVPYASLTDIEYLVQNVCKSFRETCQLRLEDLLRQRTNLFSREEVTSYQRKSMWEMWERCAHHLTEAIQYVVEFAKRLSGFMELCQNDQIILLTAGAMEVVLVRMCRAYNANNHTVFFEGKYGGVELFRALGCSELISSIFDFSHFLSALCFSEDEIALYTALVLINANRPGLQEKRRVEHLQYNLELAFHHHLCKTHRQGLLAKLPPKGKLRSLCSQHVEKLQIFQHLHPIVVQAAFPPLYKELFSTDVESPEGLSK
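Stable Schneider cell line, Gal4 DNA-binding domain fused to ROR gamma, UAS-luciferase. Cmpd 1 hr RT → CuSO4 700 uM final → 20 hr RT → luciferase reagent 10 min → luminescence.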
* marks the source's active call; other numbers are inactive results; i = inactive; ? = inconclusive; . = not tested or not shown; ! = a repeat was not active; [ ] = remark or other dose. The call rests on the fitted dose curve; in most records, active means well fitted curve in the direction sought with a large enough effect; inconclusive means small, poorly fitted or top-dose-only effect, or another doubt; inactive means no such curve, though single readings can be large; an effect the other way counts as inactive or inconclusive. Potency means the concentration at half of the fitted maximal effect.

SMILES	KB-3-1 cytotox	SW480 rereplic	KB-V1 cytotox	VP16 counter	MCF10A rerep	RORgamma inh
Cc1sc(NC(=O)/C=C/c2ccc(C(C)C)cc2)c(C#N)c1C	i	?	i	-3%	?	-3%
Cc1ccc(C)c(OCCn2cc(C(=O)c3cccs3)c3ccccc32)c1	i	.	i	.	.	.
CC(C)NC(=S)N/N=C/C1=CCC2CC1C2(C)C (stereo not drawn)	i	-4%	?	1.8µM*	3%	0.79µM*
Cc1ccccc1-c1nnc(CN2CCN(c3cc(Cl)ccc3C)CC2)o1	i	.	?	.	.	.
O=C(NC1CC1)c1cccc(Nc2ccc(-c3ccc4c(c3)OCCO4)nn2)c1	?	-10%	16µM*	?	2%	-45%
O=C(CSc1ncc(-c2ccc(F)cc2)n1Cc1ccco1)Nc1nccs1	?	0%	?	-5%	0%	-24%
CCOC(=O)[C@@H]1[C@H]2COc3ccccc3[C@@H]2N2C(=O)N(c3ccc(C)cc3)C(=O)[C@@]12C	i	-13%	i	.	2%	.
COc1ccccc1OCCC(=O)OCC(=O)c1[nH]c(C)c(C(C)=O)c1C	i	?	?	?	?	14µM*
Cc1nnc(NC(=O)c2ccc(Br)cc2)s1	i	0%	i	-6%	6%	12%
CC1=NN(c2cccc(C(=O)O)c2)C(=O)/C1=C\C=C/c1ccccc1	?	14%	?	3.5µM*	?	1.1µM*
COc1ccc(NC(=S)NCCC(c2ccccc2)c2ccccc2)c(OC)c1	?	-6%[9.22 µM]	?	3.2µM*	29%	4µM*
C/C(=N\NC(=O)c1cccc([N+](=O)[O-])c1)c1cccs1	i	-3%	i	6.3µM*	7%	4µM*
COC(=O)c1ccccc1NC(=O)Cn1ncc2c(C)n(Cc3ccc(F)cc3)c(C)c2c1=O	i	.	i	.	.	.
CCCc1nc2ccccc2c(=O)n1/N=C/c1c(C)[nH]n(-c2ccc(C)cc2)c1=O	8.2µM*	?	16µM*	?	11%	13µM*
CCOc1ccc(C2NC(=O)C(C#N)=C(S)N2c2ccc(OC)cc2)cc1OC (stereo not drawn)	i	0%	i	-13%	-5%	20%
O=C(c1ccc(Cl)cc1)c1ccc(OCC(=O)N2CCOCC2)cc1	i	-1%	18µM*	11µM*	9%	?
CCCC(=O)Nc1ccc2nn(-c3ccc(CC)cc3)nc2c1	i	.	i	.	.	.
CCCCCCCCN1C(=O)[C@H](CC(=O)N2CCSCC2)C[C@@]2(C(=O)OCC)CCCC=C12	?	.	23µM*	.	.	.
O=C(NC(=S)NNC(=O)c1ccccc1[N+](=O)[O-])c1ccc(Br)cc1	i	0%	i	6.3µM*	14%	6.3µM*
CCCC(=O)NC(c1ccc2c(c1)OCO2)c1cc(Cl)c2cccnc2c1O (stereo not drawn)	?	?	?	1.3µM*	?	1.4µM*
Cc1nnsc1S(=O)c1ccc(Cl)cc1 (stereo not drawn)	?	?	i	3%	2%	-22%
O=c1oc2c(CN3CCOCC3)c(O)c(Cl)cc2c2c1CCCC2	i	2%[9.22 µM]	i	-4%	6%	11µM*
COc1ccccc1C(=O)Nc1ccc(Oc2nnc(-c3ccc(C)cc3)c3ccccc23)cc1	i	4%	i	-1%	4%	28%
CC1(Cc2ccccc2F)C(=O)Nc2c(Cl)ccc(Cl)c21 (stereo not drawn)	i	.	i	.	.	.
O=c1cc(CCl)nc2sc3ccccc3n12	?	?	i	-9%	?	?
SMILES	KB-3-1 cytotox	SW480 rereplic	KB-V1 cytotox	VP16 counter	MCF10A rerep	RORgamma inh
COc1ccc(OC)c(-c2ccc(C(=O)O)o2)c1	.	.	.	9%[96.6 µM]	.	3%[96.6 µM]
CCN1CCc2nc3sc(C(=O)N4CCc5ccccc5C4)c(N)c3cc2C1	i	3%	?	4%	18µM*	12%
C=C1CCC2C(C)(CO)C(O)CCC2(C)C1C/C=C1\C(=O)OCC1O (stereo not drawn)	.	.	.	-22%	.	13µM*
COc1ccc(/C=N/NC(=S)NCCc2ccccc2)cc1	i	-24%	i	7.9µM*	17%	3.5µM*
CCC(=O)N1N=C(c2ccccc2)CC1c1ccccc1 (stereo not drawn)	i	-55%	i	-2%	2%	-25%
COc1ccc(NC(=O)C2(c3cccs3)CCOCC2)cc1Cl	i	.	i	.	.	.
FC(F)Oc1ccc(NC(=S)NCCc2ccccn2)cc1	i	-12%	i	5µM*	-6%	4.5µM*
CCOc1cc(C(=O)N2CC(=O)Nc3ccc(C)cc3C2c2ccccc2)cc(OCC)c1OCC (stereo not drawn)	i	.	?	.	.	.
CCOC(=O)c1ccc(-n2nc(C)cc2C)cc1	i	-4%	i	5%	4%	2%
Cc1ccc2cc(C#N)c(NCCNC(=S)NCCCN(C)C)nc2c1C	i	?	i	-13%	21µM*	?
CCOc1ccc(NC(=O)c2oc3ccccc3c2NC(=O)C2CCCCC2)cc1	i	.	?	.	.	.
N#Cc1c2n(c3c(=O)n(Cc4ccccc4Cl)cnc13)CCCCC2	?	-1%	i	2%	12µM*	?
Cn1c(=O)c2c(nc(CN3CCC(Cc4ccccc4)CC3)n2CCN2CCOCC2)n(C)c1=O	i	0%	i	5%	-2%	-1%
COc1cc(O)c2c(c1)oc(=O)c1c3cc(O)c(O)cc3oc21	.	.	.	?	.	13µM*!
COc1c(Cl)c(=O)oc2ccc(Cl)cc12	i	.	i	.	.	.
COc1ccccc1CNC(=O)c1ccc(N2CCCC2)c(NC(=O)NCc2ccc(F)cc2)c1	i	.	i	.	.	.
Cc1cccc(C(=O)Nc2sc3c(c2C(=O)N2CCCCC2)CCC(C)C3)c1 (stereo not drawn)	i	.	?	.	.	.
COC(=O)CSc1nc(SC)nc2c1sc1nc(-c3ccco3)c3c(c12)CC(C)(C)OC3	i	-2%	i	.	1%	.
O=C(COc1ccc2ccccc2c1)Nc1ccc(Br)cc1C(=O)O	?	-3%	i	?	9.2µM*	-25%
CN(C)c1ccc(/C=C/c2ccnc3cc(Cl)ccc23)cc1	?	.	i	.	.	.
CCOc1ccc(NC(=O)CN(C)C2=NS(=O)(=O)c3ccccc32)cc1	i	.	i	.	.	.
COc1cc(NC2CCCCC2O)c2nc(-c3ccc(Cl)cc3)ccc2c1 (stereo not drawn)	?	13µM*	?	-8%	13µM*	-4%
